Most compounds without a hit are left out; they make up all but 3.5% or so of the library.
BoNT-A LC inh2: inhibitors of Botulinum neurotoxin A light chain protease | multiplex microsphere protease substrate cleavage, flow cytometry | inhibition, % at 10 µM | actives 0.17% (n = 360,000); further: plate controls were buffer without enzyme for full effect and enzyme alone for no effect
Anthrax LF prot: inhibitors of Bacillus anthracis lethal factor protease; P15917; multiplex microsphere protease cleavage assay, LF; inhibition, % at 10 µM; actives 0.12% (n = 360,000); AID 588501; further: plate controls were buffer without enzyme for full effect and enzyme alone for no effect
Target sequence (P15917 whole entry, looked up): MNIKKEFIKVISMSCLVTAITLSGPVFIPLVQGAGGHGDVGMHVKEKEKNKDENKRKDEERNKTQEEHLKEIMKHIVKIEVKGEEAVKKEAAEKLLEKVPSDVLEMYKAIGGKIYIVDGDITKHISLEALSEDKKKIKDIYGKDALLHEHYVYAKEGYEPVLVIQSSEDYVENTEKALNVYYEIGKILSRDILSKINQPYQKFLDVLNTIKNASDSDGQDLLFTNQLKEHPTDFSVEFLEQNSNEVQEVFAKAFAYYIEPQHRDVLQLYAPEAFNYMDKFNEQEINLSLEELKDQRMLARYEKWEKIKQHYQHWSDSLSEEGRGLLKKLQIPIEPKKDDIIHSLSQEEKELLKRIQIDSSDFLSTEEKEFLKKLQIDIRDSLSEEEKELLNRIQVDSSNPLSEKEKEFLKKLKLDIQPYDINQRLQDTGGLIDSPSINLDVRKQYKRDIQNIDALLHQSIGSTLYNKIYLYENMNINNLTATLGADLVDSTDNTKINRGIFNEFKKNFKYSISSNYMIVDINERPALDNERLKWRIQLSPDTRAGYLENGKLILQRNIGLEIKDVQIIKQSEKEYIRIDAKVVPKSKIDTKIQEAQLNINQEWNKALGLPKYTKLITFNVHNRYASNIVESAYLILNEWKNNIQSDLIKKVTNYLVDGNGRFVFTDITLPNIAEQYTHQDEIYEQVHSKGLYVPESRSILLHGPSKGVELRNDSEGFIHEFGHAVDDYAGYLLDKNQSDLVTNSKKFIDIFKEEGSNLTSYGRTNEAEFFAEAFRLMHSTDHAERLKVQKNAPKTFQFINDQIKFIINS
BoNT F protease: blocks Botulinum neurotoxin F light chain protease. Multiplex microsphere protease cleavage assay, flow cytometry. inhibition, % at 10 µM. actives 0.22% (n = 360,000); in the data active means inhibition above about 35%, passing the limit was not always enough; inconclusive means no clear call, values can overlap the other calls; further: plate controls were buffer without enzyme for full effect and enzyme alone for no effect
Autofluor counter: flagged as autofluorescent in microsphere protease counterscreen; fluorescence intensity (no concentration beside the values); actives 3.1% (n = 360,000); compound autofluorescence counterscreen, microsphere flow cytometry; active compounds read high; in the data active means fluorescence intensity above about 16000; inconclusive means no clear call, values can overlap the other calls
* hit, by the source's call; ? = inconclusive. Unless noted, no stated cut-off is given here; in the data, active means inhibition above about 30%; inconclusive means no clear call, values can overlap the other calls; inactive means below that.

SMILES	BoNT-A LC inh2	Anthrax LF prot	BoNT F protease	Autofluor counter
Cc1ccc(C(C)C)cc1S(=O)(=O)Nc1cccnc1	-4	-1	?	3858
CCOC(=O)c1ccc(S(=O)(=O)Nc2cc(C(C)(C)C)no2)cc1	-2	-2	0	24179*
CCOC(=O)C1=C(C)C(c2ccccc2O)NC(=O)N1 (stereo not drawn)	2	0	2	19487*
c1coc(CNc2c3c(nc4ncnn24)CCC3)c1	6	-3	7	20732*
O=C(c1cnn2c(C(F)F)cc(-c3ccccc3)nc12)N1CCN(Cc2ccc3c(c2)OCO3)CC1	1	0	-1	5998
CCOC(=O)c1[nH]c2cc3c(cc2c1CCCN1C(=O)c2ccccc2C1=O)OCCO3	?	2	2	19746*
CCCNC(=O)Cc1ncn[nH]1	-2	2	-1	20413*
CCc1ccc(NC(=S)N(CCC(C)C)C2CCN(C(C)=O)CC2)cc1	-2	-2	0	3507
Cc1cc(C(O)c2ncc(-c3ccccc3F)[nH]2)ccc1F (stereo not drawn)	0	-6	-5	3723
COc1ccc(CCNC(=O)CC2Nc3cc(C)c(C)cc3NC2=O)cc1OC (stereo not drawn)	1	-4	9	9323
CCN(CC)S(=O)(=O)c1cccc(-c2nnc(SC(C)C(=O)NCCC3=CCCCC3)o2)c1 (stereo not drawn)	2	0	2	22080*
O=S(=O)(c1cccc2cccnc12)N1CCOCC1	0	2	-1	23370*
Cc1ccccc1NC(=O)C1CCN(c2cnccn2)CC1	-2	-3	-5	21599*
CNC(=O)OCc1ncn(-c2ccccc2)c1COC(=O)NC	-1	-4	-8	6459
CCOC(=O)N1CCN(C(=O)CN(c2cccc(OC)c2)S(C)(=O)=O)CC1	?	4	4	19270*
COc1cccc(NC(=O)CSCC(=O)O)c1	-1	2	0	17067*
O=C(CCCn1c(SCC(=O)c2ccc(O)c(O)c2)nc2ccccc2c1=O)NCC1CCCO1 (stereo not drawn)	0	2	-1	23404*
C=C(C)Cn1c(C2CC(=O)N(Cc3ccccc3)C2)nc2ccccc21 (stereo not drawn)	0	-4	-4	5104
Cc1ccc(S(=O)(=O)NC2CC2)cc1	1	5	-2	3237
O=C(C[C@H]1C[C@H](C(=O)N2CCCCC2)[C@@]2(CCc3ccccc3)c3[nH]c4ccc(Cl)cc4c3CCN2C1=O)NCCC1=CCCCC1	0	-6	-1	3456
CC(C)C(c1nnnn1C(C)(C)C)N1CCC(Cc2ccccc2)CC1 (stereo not drawn)	?	?	?	18261*
Cc1ccc2nc(C)/c(=N\O)c(C)nc2c1	-2	-1	-5	16928*
O=C(NCCO)/C(=C\c1ccco1)NC(=O)c1cccs1	1	-7	5	3989
Cc1ccc2nc(NC(=O)CCNS(=O)(=O)c3ccc(Br)s3)sc2c1	1	-6	1	23058*
COc1cc(NC(=O)c2c(F)c(F)c(F)c(F)c2F)c(OC)cc1Cl	2	-2	1	21733*
SMILES	BoNT-A LC inh2	Anthrax LF prot	BoNT F protease	Autofluor counter
COc1ccccc1-c1nnc2n1N=C(c1ccc(O)c(O)c1)CS2	1	-3	-2	15681
CCc1ccc(N(CC(=O)NCCc2ccccc2)C(=O)CCC(=O)Nc2ccccn2)cc1	1	-2	0	4133
O=C(NCC(=O)N(c1cccc(F)c1)C(C(=O)NC1CCCC1)c1cccnc1)c1ccco1 (stereo not drawn)	5	-4	5	4142
Cc1c(CCCl)c(Cl)n2c(nc3ccccc32)c1C#N	-1	0	-6	4421
CC1Oc2ccccc2N(CC(=O)NCCc2ccccc2)C1=O (stereo not drawn)	-11	1	-11	26874*
CC1=C(C(=O)OC(C)C)C(c2cccs2)N2C(=O)CCSC2=N1 (stereo not drawn)	-5	-2	-8	25343*
CCC(C)c1ccc(NC(=O)C2=CC=CN3CCS(=O)(=O)N=C23)cc1 (stereo not drawn)	0	-5	-6	2924
CC(=O)CC(=O)Nc1ccc(C(N)=O)cc1	0	-2	-2	3528
O=C(NCc1n[nH]c(=S)n1-c1ccc(Cl)c(Cl)c1)c1ccco1	0	-2	-3	4384
CCOc1ccc(C(CC(=O)O)NC(=O)c2ccco2)cc1 (stereo not drawn)	?	-7	3	19729*
CC(=O)N(Cc1cc2ccccc2[nH]c1=O)c1ccc(C)cc1	-3	-1	11	3439
CC1C(c2ccccc2)N(C)C(c2ccccc2)CC1(O)c1ccccc1 (stereo not drawn)	-6	-6	-7	17483*
CCN1CCN(C(c2cc3cc4c(cc3[nH]c2=O)OCO4)c2nnnn2C(C)(C)CC)CC1 (stereo not drawn)	5	-9	4	20945*
Cc1oc(-c2ccc(Cl)cc2)nc1CN1CCCC(C(=O)NCc2ccccn2)C1 (stereo not drawn)	0	-2	1	22724*
